Cruzain inh Det = blocks cruzain activity in presence of Triton detergent. P25779. purified cruzain, Z-FR-AMC fluorescence, 0.01% Triton. Potency, µM, for inactives: max response, negative = inhibition, actives largely listed as inhibitors. 0.43% of 200,000 active;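 further: plate controls were neutral wells for no effect and buffer without enzyme for full effect; nearly all actives have a fitted effect of over 40% in size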
Target sequence (P25779 123-467 limits assumed): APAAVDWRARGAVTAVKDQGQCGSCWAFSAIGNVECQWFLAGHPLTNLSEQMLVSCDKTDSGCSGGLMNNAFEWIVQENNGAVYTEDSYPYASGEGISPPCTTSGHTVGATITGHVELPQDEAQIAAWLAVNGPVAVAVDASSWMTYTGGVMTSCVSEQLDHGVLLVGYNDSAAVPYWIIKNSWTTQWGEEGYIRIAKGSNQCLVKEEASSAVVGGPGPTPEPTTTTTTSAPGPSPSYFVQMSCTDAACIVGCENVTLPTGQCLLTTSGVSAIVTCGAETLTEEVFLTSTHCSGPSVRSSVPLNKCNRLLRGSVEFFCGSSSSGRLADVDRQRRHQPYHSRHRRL
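15 min RT preincubation of 1.5 nM cruzain with compound, then 2 uM Z-FR-AMC added; kinetic AMC fluorescence, 60 s delta. Triton X-100 0.01%, pH 5.5.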
Cruzain noTriton = inhibitors of Trypanosoma cruzi cruzain without detergent; 2.3% of 200,000 active; Potency, µM, for the others: max response, negative = inhibition, hits mostly inhibitors; AID 1476; P25779; purified cruzain, Z-FR-AMC fluorescence, no detergent;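 further: plate controls were enzyme without inhibitor for no effect and buffer without enzyme for full effect; nearly all actives have a fitted effect of over 40% in size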
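Detergent-free condition (0.00005% Triton X-100) in acetate buffer pH 5.5 with DTT. 1.5 nM enzyme and compound were pre-mixed 15 min, then 2 uM Z-FR-AMC substrate added; reaction progress from fluorescence change between first and third reads (60 s).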
The depositor's hits bear a star; ? = inconclusive. Compounds with a hit are over-represented: about 2.5% of the library has one in this group of screens. The call rests on the fitted dose curve; in most records, active means well fitted curve in the direction sought with a large enough effect; inconclusive means small, poorly fitted or top-dose-only effect, or another doubt; inactive means no such curve, though single readings can be large; an effect the other way counts as inactive or inconclusive. Potency means the concentration at half of the fitted maximal effect.

SMILES	Cruzain inh Det	Cruzain noTriton
COc1cc(/C=c2\sc3nc(-c4ccncc4)nn3c2=O)ccc1OC(C)=O	-1%	?
CCCCCCc1cc2cc(-c3nnc(-c4ccccc4O)o3)c(=O)oc2cc1O	-2%	-10%
COc1ccc(-c2nc3cc(C(C)C)ccc3o2)cc1NC(=O)c1ccccc1[N+](=O)[O-]	-2%	-12%
COc1cc(/C=N/NC(=O)COc2ccc(C)cc2)ccc1OC(=O)c1cccs1	-5%	?
O=C(Nc1ccc(Cl)c(C(F)(F)F)c1)c1nc2ccccc2nc1N1CCCCC1	-7%	-9%
CCOCCc1nn2c(=O)cc(COC(=O)c3cccc(C)c3)nc2s1	-2%	5%
O=C(Nc1ccccc1)c1nc2ccccc2s1	-7%	-5%
COc1ccc(N2C(=O)CSC23CCC(C(C)(C)C)CC3)cc1 (centres undefined)	-8%	?
Cc1cc(C)nc(Nc2nc3ccccc3[nH]2)n1	-21%	-20%
CCN(Cc1ccccc1)C(=O)Cn1c(=O)n(-c2ccccc2)c(=O)c2c1c1cc(C)ccc1n2C	0%	-7%
Cc1ccc(Nc2nc3ccccc3c3nncn23)cc1C	-8%	?
Cc1nc(C(=O)Nc2ccc(Cl)cc2Cl)nn1-c1cc(OC(C)C)c(Cl)cc1Cl	-1%	25µM*
O=C(O)c1cc2c(s1)-c1ccccc1CC2	-1%	-4%
CCCc1ccc(C2Sc3ccccc3NC3=C2C(=O)c2ccccc23)cc1 (centres undefined)	-3%	7.9µM*
Cc1nn(-c2ccccn2)c2c1C(c1ccccc1Cl)C1=C(N2)c2ccccc2C1=O (centres undefined)	-2%	-14%
COc1ccc2nc3c(cc2c1)Cc1ccccc1-3	-4%	14%
COc1ccc(Cn2c(O)c(C=Nc3ccc(C)cc3)c3ccccc3c2=O)cc1	0%	13µM*
Oc1c(CN2CCc3ccccc3C2)cc(Cl)c2cccnc12	0%	-5%
COc1ccc(NC(=O)c2sc3cc(C(F)(F)F)cnc3c2-c2cccs2)cc1	3%	-4%
CCOc1ccccc1Nc1nc(-c2sc(NC(=O)c3ccc([N+](=O)[O-])cc3)nc2C)cs1	1%	6.3µM*
O=Cc1c2[nH]c3ccccc3c2cc2[nH]c3ccccc3c12	1%	25µM*
CC(C)NC[C@@H](O)c1ccc(O)c2ncccc12	2%	1%
O=C(CSc1nc(O)cc(=O)[nH]1)Nc1ccc2c(c1)CCC2	-11%	16µM*
O=C(Nc1ccc2c(c1)CCC2)c1cccc(S(=O)(=O)N2CCN(c3ccccc3)CC2)c1	1%	25µM*
CCOC(=O)CSc1nc2ccc(NC(=O)COc3ccccc3C)cc2s1	-3%	-3%
SMILES	Cruzain inh Det	Cruzain noTriton
Cc1c(C(=O)N(C)C)sc2c1c(=O)n(-c1ccc(Cl)c(Cl)c1)c(=O)n2CC(=O)Nc1ccc(Br)cc1F	2%	16%
Cc1cccc(C2=NN(c3ccc(Br)cc3)[C@@H](C(=O)N3CCOC3=O)[C@@H]2c2ccccc2)c1	-10%	18µM*
O=c1[nH]c(SCc2c(F)cccc2Cl)nc2c1CCC2	-6%	0%
CC1Cc2ccccc2N1Cc1nc2cc(C(F)(F)F)ccc2c(=O)[nH]1 (centres undefined)	1%	25µM*
O=C(NCCN1C(=O)S/C(=C\c2ccc(Cl)cc2)C1=O)c1ccc(F)c(S(=O)(=O)N2CCOCC2)c1	-12%	?
Cc1cc(/C=N/Nc2ccc([N+](=O)[O-])cn2)c(C)n1-c1ccccc1	-2%	4µM*
CCOC(=O)c1sc(Nc2nc3cc4c(cc3s2)OCO4)cc1C	-7%	25µM*
COCCN(CCOC)c1nc(C)nc2c1nc(-c1ccccc1)n2CCN(C)C	-2%	2%
NC(=[SH+])N=N/C=C1/C=CC=CN1.O=S(=O)(O)O.[Fe]	-2%	3%
C=CCNC(=O)/C(C#N)=C\c1cc(Cl)c(O)c(OCC)c1	-1%	-4%
COc1ccc2c(c1)c(=O)c(S(=O)(=O)c1ccc(C)cc1)cn2Cc1ccccc1C	-6%	-20%
O=C(NCCc1nc2ccccc2[nH]1)c1ccc(Cl)c([N+](=O)[O-])c1	1.3µM*	2µM*
COc1cc(OC)c(NC(=O)Cn2c(=O)c(C(F)(F)F)nc3ccccc32)cc1Cl	1%	-6%
O=C(NCCc1ccccc1)c1ccc2nc(-c3ccco3)c(-c3ccco3)nc2c1	16µM*	?
Oc1c(C=C2N=c3ccccc3=N2)sc(=S)n1-c1ccccc1	-3%	10µM*
CCCOc1ccc(-c2nnn(CC(=O)c3c[nH]c4ccccc34)n2)cc1	2%	7.9µM*
CCCCOc1ccccc1NC(=O)Cn1c(-c2cncs2)nc2ccccc21	-9%	23%
CC(C)(C)C1CCc2c(sc(NC(=O)c3cccc(Cl)c3)c2C(=O)NCc2ccco2)C1 (centres undefined)	-1%	5%
COC(=O)c1oc2ccc(Cl)cc2c1NC(C)=O	-2%	2%
CCc1ccccc1N(C)S(=O)(=O)c1ccc2[nH]cc(C(=O)NCCOC)c(=O)c2c1	-1%	-6%
Nc1ccc(S(=O)(=O)NCCS(=O)(=O)O)cc1	6%	9%
COc1ccc(OCC(=O)Nc2ccc(-c3nc4cc(C)cc(C)c4o3)cc2)cc1	-2%	4%
CCOC(=O)CC(NC(=O)c1cc2cc(Cl)ccc2oc1=O)c1ccc(C)cc1 (centres undefined)	-1%	-4%
c1coc(C2Nc3cccc4cccc(c34)N2)c1	-11%	7.9µM*
O=C(NC1CC(=O)N(c2ccc(F)cc2)C1)c1ccco1 (centres undefined)	1%	6%
SMILES	Cruzain inh Det	Cruzain noTriton
CN(C)c1ccc(-c2nnn(CC(=O)N3c4ccccc4CCc4ccccc43)n2)cc1	-15%	32µM*
C=CCN(CC=C)S(=O)(=O)c1ccc(NC(=S)NC(=O)/C=C/c2ccc(C)cc2)cc1	-1%	25µM*
COc1ccc2c(c1)C(=O)[C@@H](OC(=O)Nc1ccc(C)c(Br)c1)[C@H](c1ccc(OC)c(Br)c1)O2	1%	25µM*
Fc1ccc(Nc2nc(-c3ccoc3)nc3ccccc23)cc1	-10%	25µM*
COc1ccc(-c2nn3c(-c4ccc(F)cc4)nnc3s2)cc1	2%	?
CCCOc1ccc(-c2nc(C#N)c(N3CCN(C)CC3)o2)cc1	1%	-9%
COc1cccc([C@@H]2Oc3ccc(Br)cc3C[C@H]2OC(=O)N[C@H]2CCCc3ccccc32)c1	4%	?
O=C(/C=C/NNC(=O)c1ccccc1)c1ccc(Br)cc1	-8%	?
COc1ccc(C)cc1NC(=O)c1cc2c(s1)-c1ccccc1SC2	-6%	16µM*
Cc1cc(C)cc(NC(=O)/C(C#N)=C/c2cn(CC(=O)NCc3ccco3)c3ccccc23)c1	-2%	16µM*
CCOC(=O)/C(C#N)=N/Nc1ccc(S(=O)(=O)N2CCc3ccccc32)cc1	-7%	25µM*
O=c1c2oc3ccccc3c2n(Cc2cccc(F)c2)c(=O)n1Cc1ccc2c(c1)OCO2	-1%	-4%
